High-throughput results deposited in PubChem BioAssay by National Center for Advancing Translational Sciences (NCATS).
Pf growth 96h – P. falciparum growth inhibition at 96 hours | P. falciparum luciferase reporter growth, 96 h | Potency, µM (top dose mostly 28.7 µM), usual class: inhibitors | 320,000 tested, 6.9% active
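Erythrocytes infected with luciferase-expressing P. falciparum were dispensed at 2% hematocrit and 0.05% parasitemia (final), then incubated with compounds 96 hours at 37 C in 5% CO2. Luminescence after detection reagent addition reported growth.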
VACV Venus inh – vaccinia inhibition (Venus reporter); Vaccinia virus Venus reporter expression, fluorescence; Potency, µM (series often up to 36.5 µM), actives largely listed as inhibitors; 330,000 tested, 0.46% active; AID 720580; calls by dose curve; tested in A549 cells; note: nearly all actives have a fitted effect of over 30% in size
HCV inh – HCV inhibition | Huh7.5.1 HCVcc-Cre infection, luciferase reporter, 44 h | Potency, µM (doses to about 41.8 µM), actives largely listed as inhibitors | 340,000 tested, 3.4% active
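Whole-lifecycle infectious HCVcc-Cre system; cells 1,000/well, compound then virus (~0.5 moi) added 4 h after plating, 44 h culture. Luciferase read 15 sec following 15 min substrate incubation, room temp.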
Vaccinia mCherry – inhibitors of vaccinia virus infection (mCherry reporter signal); 310,000 tested, 0.63% active; AID 720579; Vaccinia virus mCherry reporter infection, fluorescence; Potency, µM (series often up to 36.5 µM), usual class: inhibitors; calls by dose curve; tested in A549 cells; note: nearly all actives have a fitted effect of over 35% in size
NS1 inh – inhibitors of influenza NS1 protein function. 270,000 tested, 0.4% active. AID 2326. Potency, µM (highest dose often 46.1 µM); calls by dose curve; note: actives are rising curves; nearly all actives have a fitted effect of over 50% in size
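A cell-based growth assay was used: compounds that relieve NS1-induced slow growth of budding yeast raise OD600. Assay medium was yeast nitrogen base with ammonium sulphate and -URA supplement, pH 6.0, with 2% galactose.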
Pf growth 48h – P. falciparum growth inhibition at 48 hours (one generation); P. falciparum luciferase growth in erythrocytes, 48 h; Potency, µM (highest dose often 28.7 µM), actives largely listed as inhibitors; 310,000 tested, 5.9% active; AID 504832
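Luminescence readout; reporter = integrated firefly luciferase in P. falciparum. RBC culture at 2% hematocrit, 0.1% parasitemia final, 37 C/5% CO2; decreased signal taken as growth inhibition.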
HCV inh confirm – HCV inhibition, cherry-pick confirmation | Potency, µM (doses to about 41.8 µM), most hits filed as inhibitors | shares compounds with HCV inh | HCVcc-Cre infectious virus cell assay, luciferase, inhibition | AID 720575 | 640 tested, 78% active; note: nearly all actives have a fitted effect of over 80% in size
HCV host tox – host cell cytotoxicity counter-screen for HCV inhibitors; shares compounds with HCV inh; HCV host cell line cytotoxicity counterscreen; Potency, µM (doses to about 41.8 µM), hits mostly inhibitors; 640 tested, 22% active;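 note: 44 h compound exposure; nearly all actives have a fitted effect of over 55% in size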
Large screens that a line does not name were inactive (follow-up assays come after a bar, where shown). The list is not random: actives were taken first. Their share in the collection is about 11%. Unless noted, calls come from the whole dose curve; as a rule, active = well fitted curve in the direction sought with a large enough effect; inconclusive = small, poorly fitted or top-dose-only effect, or another doubt; inactive = no such curve, though single readings can be large; an effect the other way counts as inactive or inconclusive.

C/C(CC1CC2=C(CC1(C)C)C(C)(C)CCC2)=N\NC(N)=S (stereo unspecified)	Pf growth 96h 1.04µM, VACV Venus inh inconclusive, HCV inh 5.62µM (no result: Pf growth 48h) | HCV inh confirm 14.1µM | HCV host tox inconclusive
NC(=S)NN=C1c2ccccc2-c2cc(Br)ccc21	VACV Venus inh inconclusive, HCV inh inconclusive, Vaccinia mCherry inconclusive (no result: Pf growth 96h, NS1 inh, Pf growth 48h) | HCV inh confirm 6.28µM | HCV host tox inactive
O=C(CSc1nnc(COc2cccc3cccnc23)o1)N1CCCC1	none
CC(=O)Nc1ccc(S(=O)(=O)NCC(=O)NCCCc2ccccc2)cc1	Pf growth 96h inconclusive, Pf growth 48h inconclusive
CCc1c(C)nc2ncnn2c1NCCc1ccc(Cl)cc1	HCV inh inconclusive, Pf growth 48h inconclusive | HCV inh confirm 7.05µM | HCV host tox inconclusive
CN1CCN(c2ccccc2NC(=O)c2ccc(N3CCOCC3)c([N+](=O)[O-])c2)CC1	Pf growth 48h inconclusive
COc1ccc(NC(=O)COC(=O)c2c3c(nc4ccccc24)CCCC3)cc1Cl	VACV Venus inh inconclusive, HCV inh 4.47µM, Vaccinia mCherry inconclusive, Pf growth 48h 11.7µM (no result: Pf growth 96h) | HCV inh confirm 4.99µM | HCV host tox 31.5µM
COc1cc(NC(=O)c2ccccc2F)c(OC)cc1NC(=O)CN1CCOCC1	Pf growth 96h inconclusive, HCV inh inconclusive | HCV inh confirm inconclusive | HCV host tox inactive
COc1ccc(CC(=O)N2CCN(C(=O)c3ccco3)CC2)cc1	none (no result: Pf growth 96h)
O=C1/C(=C/c2ccccc2)C[C@@]2(O)[C@H]3Cc4ccc(O)c5c4[C@@]2(CCN3CC2CC2)C1O5 (stereo partly specified)	VACV Venus inh 10µM, HCV inh 3.16µM, Vaccinia mCherry inconclusive (no result: Pf growth 96h, NS1 inh, Pf growth 48h) | HCV inh confirm 6.28µM | HCV host tox 9.95µM
Cn1c(=O)c2c(nc(SCC(=O)NCc3ccc4c(c3)OCO4)n2Cc2ccc(Cl)cc2)n(C)c1=O	HCV inh 2.5µM, Pf growth 48h 9.3µM (no result: VACV Venus inh, Vaccinia mCherry) | HCV inh confirm 3.5µM | HCV host tox inactive
c1cnc2c(c1)ccc1cccnc12	Pf growth 96h 3.29µM, VACV Venus inh inconclusive, HCV inh 8.91µM, Vaccinia mCherry 3.55µM, Pf growth 48h 5.86µM | HCV inh confirm 7.05µM | HCV host tox inactive
COc1ccc(Nc2nc(OC)nc(OC)n2)cc1	Pf growth 96h inconclusive, Pf growth 48h inconclusive (no result: VACV Venus inh, Vaccinia mCherry)
Cc1ccc(C(=O)NCCc2nnc3ccc(SCC(=O)Nc4c(C)cc(C)cc4C)nn23)cc1	none
C=CCn1c(=O)c(C(=O)NCCc2ccc(Cl)cc2)c(O)c2cc(OC)c(OC)cc21	none (no result: VACV Venus inh, Vaccinia mCherry)
Cc1cnc(NC(=O)CCCc2nc3ccccc3s2)s1	VACV Venus inh 5.62µM, HCV inh 2.82µM, NS1 inh inconclusive (no result: Vaccinia mCherry) | HCV inh confirm 15.8µM | HCV host tox inactive
CCCCn1nnnc1NCc1ccc(OC)c(OC)c1	none (no result: Pf growth 96h)
O=C(N/N=C/c1ccc[nH]1)c1ccc(Cl)cc1	HCV inh 5.01µM | HCV inh confirm 14.1µM | HCV host tox 14.1µM
COc1ccc(/C=N/Nc2nc(-c3cccc(S(=O)(=O)N4CCCC4)c3)cs2)c(OC)c1	Pf growth 96h inconclusive, VACV Venus inh inconclusive, HCV inh 3.98µM, Vaccinia mCherry inconclusive, NS1 inh inconclusive, Pf growth 48h 13.1µM | HCV inh confirm 9.95µM | HCV host tox inactive
CCN(CC)c1ccc(/C=N/NC(=O)c2ccoc2C)c(O)c1	Pf growth 96h inconclusive, VACV Venus inh inconclusive, HCV inh 2.8µM, Vaccinia mCherry 1.1µM, Pf growth 48h 1.3µM | HCV inh confirm 7µM | HCV host tox 7.9µM
COc1cc(CCC(O)CC(=O)CCc2ccccc2)ccc1O (stereo unspecified)	HCV inh 1.12µM | HCV inh confirm inactive | HCV host tox inactive
COCC(=O)Nc1cc(Cl)ccc1C	Pf growth 96h inconclusive (no result: NS1 inh)
Cc1ccc(S(=O)(=O)N(C)CC(=O)NCCCn2nc(C)cc2C)cc1	none (no result: Pf growth 96h, VACV Venus inh, Vaccinia mCherry, NS1 inh, Pf growth 48h)
COc1cc(CSc2nnnn2-c2ccc(C)cc2)cc(OC)c1OC	HCV inh inconclusive, Pf growth 48h inconclusive | HCV inh confirm 1.77µM | HCV host tox inactive
COc1ccc(/C=N/Nc2nc(N3CCCC3)nc(N3CCCC3)n2)cc1	VACV Venus inh inconclusive, HCV inh inconclusive, Vaccinia mCherry inconclusive, NS1 inh inconclusive
COC(=O)Cn1c(=O)c2cccn2c2cccnc21	none (no result: Pf growth 96h, HCV inh, NS1 inh, Pf growth 48h)
Oc1ccc2c3c1OC1c4[nH]c5ccccc5c4C[C@@]4(O)C(C2)N(CC2CC2)CC[C@]314 (stereo partly specified)	HCV inh inconclusive (no result: Pf growth 96h, NS1 inh, Pf growth 48h)
CCN(CC(=O)NCCN1CCOCC1)S(=O)(=O)c1ccc(F)cc1	Vaccinia mCherry inconclusive
C/C(=N\NC(=O)c1ccoc1C)c1ccc(Cl)s1	none (no result: VACV Venus inh, Vaccinia mCherry)
Cc1[nH]nc2c1-c1nc3ccccc3nc1C(C)(C)C2	HCV inh 5.62µM (no result: VACV Venus inh, Vaccinia mCherry, Pf growth 48h) | HCV inh confirm 7.91µM | HCV host tox inconclusive
Cc1ccc2c(c1)CCO[C@]21O[C@H](CCO)C[C@H](O)[C@H]1O	none (no result: Pf growth 96h, HCV inh, NS1 inh, Pf growth 48h)
Cc1cc(C)c(S(=O)(=O)N(C)CC(N)=O)c(C)c1	none
CNC(=O)NC(=O)C(C)OC(=O)c1c2c(nc3ccccc13)/C(=C/c1cccs1)CC2 (stereo unspecified)	HCV inh 2.82µM, NS1 inh inconclusive | HCV inh confirm 1.77µM | HCV host tox 17.7µM
CN(C)C(CNC(=O)c1ccc(NC(=O)CC#N)cc1)c1ccccc1 (stereo unspecified)	Pf growth 96h inconclusive, Pf growth 48h inconclusive (no result: NS1 inh)
